Results reported in PubChem BioAssay AID977607 (Broad Institute, 2014).
Hit rate of the full screen: of about 1,500 compounds, about 460 (31%) were called active. About 1% were inconclusive and are not listed.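 How the source made its calls: active means curve reaches 40% activation over neutral controls at an AC40 no higher than the top valid tested concentration; inconclusive means no clear call, values can overlap the other calls; inactive means signal moving opposite to the expected increase, and the rest.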 The list is a sample of the results. Potency and affinity values are given separately.

Test: GLuc-reported insulin release enhancers, glucose-stimulated beta cells – cell-based, INS-1E, Gaussia luciferase, luminescence, cherry-pick, set 2, dose response (AID 977607);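 further: 0% = median of the plate neutral control wells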
Conditions: INS-1E GLuc insulin secretion reporter, 2-3 h, active compounds read high; at 35 µM, 100% = signal doubled over neutral wells unless noted

Max activation, inactive:
C=CCc1ccccc1Oc1cc(OC)nc(N)n1 -22% [at 1.2 µM, 100% = signal doubled over neutral wells]
COc1ccc(CCNC(=O)C(=O)c2c(C)n(C)c3ccccc23)cc1OC -13.8% [at 1.2 µM, 100% = signal doubled over neutral wells]
CCC(C)c1ccccc1OCCn1ccnc1 (centres undefined) 16.6% [at 0.005 µM, 100% = signal doubled over neutral wells]
COc1ccc(OCCCCN(C)Cc2ccccc2)cc1 -18.5% [at 1.2 µM, 100% = signal doubled over neutral wells]
CCC(=O)Nc1sc(Cc2ccc3c(c2)OCO3)c(C)c1C(N)=O -24.2% [at 0.0016 µM, 100% = signal doubled over neutral wells]
O=C(N/N=C/c1ccc2c(c1)OCO2)c1ccc(Cl)cc1Cl -37.2%
O=C(Nc1ccc(F)cc1)c1cccnc1Oc1ccccc1 21.8%
CC(C)CCN1CC(O)=C(c2nc(-c3ccc(Cl)cc3)cs2)C1=N -11.3% [at 0.005 µM, 100% = signal doubled over neutral wells]
CCCn1c(C)cc(C)c(C#N)c1=O -11.7% [at 1.2 µM, 100% = signal doubled over neutral wells]
O=C(O)CC(CC(=O)Nc1ccc(C(=O)O)cc1)c1ccccc1 (centres undefined) 11.8% [at 3.8 µM, 100% = signal doubled over neutral wells]
CCNc1nc(Oc2ccc(C#N)cc2)cc(C(F)(F)F)n1 -19% [at 0.135 µM, 100% = signal doubled over neutral wells]
O=S(=O)(NCc1ccccc1)c1ccc(-n2cccn2)cc1 32% [at 0.135 µM, 100% = signal doubled over neutral wells]
Cc1ccc2c(c1)N(C(C)C(=O)NCc1cccs1)C(=O)CO2 (centres undefined) 15.9% [at 0.42 µM, 100% = signal doubled over neutral wells]
CN1CCCC1CCNC1C2CC3CC(C2)CC1C3 (centres undefined) -20.8% [at 0.135 µM, 100% = signal doubled over neutral wells]
Cc1ccc(-n2nc3c(c2NC(=O)C2CC2)CS(=O)(=O)C3)cc1 -19.6% [at 0.005 µM, 100% = signal doubled over neutral wells]
CC(C)CN(C(=O)C1CCCCC1)C1CCS(=O)(=O)C1 (centres undefined) -14.6% [at 3.8 µM, 100% = signal doubled over neutral wells]
CC1CCC(NC(=O)C2COc3ccccc3O2)CC1 (centres undefined) -17.3% [at 0.135 µM, 100% = signal doubled over neutral wells]
O=C(O)C1Cc2c([nH]c3ccccc23)C(c2ccc3c(c2)OCO3)N1 (centres undefined) 27.5% [at 0.015 µM, 100% = signal doubled over neutral wells]
CC(=O)N1CCN(c2nc(-c3cccs3)nc3ccccc23)CC1 40.4% [at 11 µM, 100% = signal doubled over neutral wells]
Cc1nn(-c2ccccc2)c2nc(C(F)F)cc(C(F)F)c12 13.6%
COc1ccc(-c2cnc(N)nc2-c2ccc(OC)cc2)cc1 20.9% [at 11 µM, 100% = signal doubled over neutral wells]
Cc1cccn2cc(CCNS(=O)(=O)c3cccs3)nc12 -22.2% [at 0.42 µM, 100% = signal doubled over neutral wells]
Cc1cc(OCC(O)CNC(C)c2ccccc2)ccc1C(C)C (centres undefined) 327%
COc1ccccc1C(C)NS(=O)(=O)c1ccc(Cl)nc1 (centres undefined) 15.6% [at 3.8 µM, 100% = signal doubled over neutral wells]
Cc1cn(CC(C)C)c(=O)n(-c2ccccc2)c1=O 12.2%
Cc1cccc2nc(-c3ccco3)c(Nc3ccccc3)n12 -25.5%
O=c1c(C(c2ccccc2)c2c(O)sc3ccccc3c2=O)c(O)sc2ccccc12 19.2%
COc1ccc(N2CC(C(=O)N3CCc4ccccc43)CC2=O)cc1 (centres undefined) -12.5% [at 0.0016 µM, 100% = signal doubled over neutral wells]
COc1ccc(-c2[nH]c3ccccc3c2SCCN)cc1 -28.1%
CCCCc1[nH]c(=O)c(C#N)c2c1CCCC2 16.7%
Cc1c(OCC(=O)NCc2ccccn2)ccc2c3c(c(=O)oc12)CCCC3 27.3%
NNc1nc(-c2ccccc2)c2ccccc2n1 -19.6% [at 0.046 µM, 100% = signal doubled over neutral wells]
CCn1c(=O)[nH]c(=O)c2c(N)c(C(=O)c3cc(F)ccc3F)sc21 27.3%
COC(=O)N1CCCCC1c1cc(C(=O)NCc2ccc(Cl)c(Cl)c2)no1 (centres undefined) -38.9%
CC(C)COc1ccc(Br)cc1CNC(C)(C)C -18.4% [at 11 µM, 100% = signal doubled over neutral wells]
COCCN1Cc2cccc(C(=O)NCc3ccccc3OC)c2C1=O -20% [at 0.0016 µM, 100% = signal doubled over neutral wells]
Cc1ccc(S(=O)(=O)/N=C2\CN(C)C(=O)N2C)cc1 -21.8% [at 3.8 µM, 100% = signal doubled over neutral wells]
CSc1ccc(/C=N/N(C)S(=O)(=O)c2ccc(C)cc2)cc1 -22.1%
CCCc1nc(-c2cc3cc(C)ccc3[nH]c2=O)no1 -13.2% [at 1.2 µM, 100% = signal doubled over neutral wells]
